Records with an inconclusive call do not appear. Where a call stands in place of a potency, no number is given. Calls of active or inactive are those of the source. Calls come from the whole dose curve; as a rule, active = well fitted curve in the direction sought with a large enough effect in the signal ratio in the repeat runs (not every such curve was filed as active); inconclusive = weak or mixed curves, or effect the other way; inactive = no such curve, though single readings can be large or run the other way; the % refers to the signal ratio.
These molecules were tested against Estrogen receptor (Homo sapiens) (UniProt P03372) (assay: qHTS assay to identify small molecule antagonists of the estrogen receptor alpha (ER-alpha) signaling pathway (AID 743069)). Details: HEK293 ER-alpha-UAS-bla, beta-lactamase ratio, antagonist mode; series mostly up to 69.4 µM; activity, negative = inhibition: at the top concentration.
Source text: National Center for Advancing Translational Sciences [NCATS]
NIH Chemical Genomics Center [NCGC]
U.S. Environmental Protection Agency [EPA]
National Institutes of Environmental Health Sciences [NIEHS]
National Toxicology Program [NTP]
U.S. Food and Drug Administration [FDA]
Estrogen receptor (ER), a nuclear hormone receptor, plays an important role in development, metabolic homeostasis and reproduction. Two subtypes of ER, ER-alpha and ER-beta have similar expression patterns with some uniqueness in both types. Endocrine disrupting chemicals (EDCs) and their interactions with steroid hormone receptors like ER causes disruption of normal endocrine function. To identify the compounds that inhibit ER signaling, an ER-alpha-UAS-bla GripTiteTM cell line (Invitrogen, Carlsbad, CA, USA) containing a beta-lactamase reporter gene under the control of an Upstream Activator Sequence (UAS) stably integrated into HEK293 cells was used to screen the Tox21 10K compound library.
Tox21 Assay Protocol Summary:
ER-alpha-bla cells were cultured in assay medium containing 2% charcoal stripped FBS overnight in the culture flasks before the assay was performed. The cells were dispensed at 5,000 cells/5 uL of assay medium per well into black wall/clear-bottom 1536-well plates using a Multidrop Combi (ThermoFisher Scientific, Waltham, MA) dispenser. After the assay plates were incubated at a 37C and 5% CO2 for 4 hr, 23 nL of compounds dissolved in DMSO, positive controls or DMSO only was transferred to the assay plate by a Pintool station (Kalypsys, San Diego, CA), followed by addition of 1 uL of 17beta-estradiol in assay medium using a Flying Reagent Dispenser (Aurora Discovery, San Diego, CA). The plates were incubated at 37C and 5% CO2 for 18 hr. Then 1 uL of LiveBLAzerTM B/G FRET substrate was added using a Flying Reagent Dispenser, the plates were incubated at room temperature for 2 hours, and fluorescence intensity was measured by an Envision plate reader (PerkinElmer, Shelton, CT).

Sequence of Estrogen receptor (Homo sapiens) (P03372 whole entry, looked up): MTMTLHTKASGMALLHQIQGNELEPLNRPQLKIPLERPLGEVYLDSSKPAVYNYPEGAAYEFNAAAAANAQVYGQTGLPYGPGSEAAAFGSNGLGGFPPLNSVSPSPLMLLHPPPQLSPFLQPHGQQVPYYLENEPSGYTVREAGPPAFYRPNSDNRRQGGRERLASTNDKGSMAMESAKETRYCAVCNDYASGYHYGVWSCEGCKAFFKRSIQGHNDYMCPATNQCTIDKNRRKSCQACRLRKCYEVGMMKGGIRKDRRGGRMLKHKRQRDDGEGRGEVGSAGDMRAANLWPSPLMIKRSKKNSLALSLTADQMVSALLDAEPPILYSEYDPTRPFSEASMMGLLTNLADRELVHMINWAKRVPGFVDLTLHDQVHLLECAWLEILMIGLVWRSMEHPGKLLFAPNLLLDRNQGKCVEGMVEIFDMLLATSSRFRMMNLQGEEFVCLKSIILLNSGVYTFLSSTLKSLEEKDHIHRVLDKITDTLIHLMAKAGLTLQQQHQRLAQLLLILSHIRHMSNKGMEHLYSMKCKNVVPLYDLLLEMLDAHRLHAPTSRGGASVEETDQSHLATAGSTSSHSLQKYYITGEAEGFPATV

| Compound | Potency | activity, negative = inhibition |
| --- | --- | --- |
| Fc1ccc(Br)cc1 | inactive |  |
| OCCOCCOCCO | inactive |  |
| CCCCCCCC(=O)OC | inactive |  |
| CC(C)(N)CO |  | 21.7% (inactive) |
| CCN(CC)c1ccc(C(=O)c2ccccc2C(=O)O)c(O)c1 | inactive |  |
| COc1ccc(Nc2ccccc2)c(C)c1 | inactive |  |
| CC(C)c1ccc(S(=O)(=O)O)cc1 | inactive |  |
| COc1cc(Cc2cnc(N)nc2N)cc(OC)c1OC | inactive |  |
| Cc1cc(C)c(C)cc1C |  | -18.4% (inactive) |
| CCN(CC)CCCC(C)Nc1ccnc2cc(Cl)ccc12 (stereo not given) | inactive |  |
| Cc1ccc(N(C)C)cc1 | inactive |  |
| c1c[nH]cn1 | inactive |  |
| C=C(C)C(=O)Nc1ccc(Cl)c(Cl)c1 | inactive |  |
| O=S1(=O)CC=CC1 | inactive |  |
| CCCCCOC(C)=O | inactive |  |
| CCCCCCCCCCCCS |  | -7.59% (inactive) |
| CCCCCC1=CCCC1=O | inactive |  |
| c1ccc2scnc2c1 | inactive |  |
| CCc1ccc(CCOc2ccc(CC3SC(=O)NC3=O)cc2)nc1 (stereo not given) |  | -4.71% (inactive) |
| c1ccc(OCCOc2ccccc2)cc1 | inactive |  |

| Compound | Potency | activity, negative = inhibition |
| --- | --- | --- |
| O=C(O)CCCCCCCCCCC(=O)O | inactive |  |
| O=C(O)c1ccccc1C(c1ccc(O)cc1)c1ccc(O)cc1 |  | 11% (inactive) |
| O=C(OCCOCCOC(=O)c1ccccc1)c1ccccc1 | inactive |  |
| Cc1cccc(O)c1 | inactive |  |
| CCC(O)OC(O)CC (stereo not given) | inactive |  |
| C/C=C1/CC2C=CC1C2 (stereo not given) | inactive |  |
| C=CCOC(=O)c1ccccc1C(=O)OCC=C | inactive |  |
| CC[C@H](C)C(=O)O[C@H]1C[C@@H](C)C=C2C=C[C@H](C)[C@H](CC[C@@H]3C[C@@H](O)CC(=O)O3)[C@H]21 |  | -29.8% (inactive) |
| OC[C@H]1O[C@@](CO)(O[C@H]2O[C@H](CO)[C@@H](O)[C@H](O)[C@H]2O)[C@@H](O)[C@@H]1O | inactive |  |
| CC(=O)CC(=O)Nc1ccccc1C | inactive |  |
| O=C=NCCCCCCN=C=O | inactive |  |
| CCCCCCCCCC | inactive |  |
| CC(O)COCC(C)O (stereo not given) |  | -9.6% (inactive) |
| C=C(C)C(=O)O[C@H]1C[C@@H]2CC[C@@]1(C)C2(C)C | inactive |  |
| O=[N+]([O-])c1ccc(/C=C/c2ccc([N+](=O)[O-])cc2S(=O)(=O)O)c(S(=O)(=O)O)c1 | inactive |  |
| OCc1cccnc1 | inactive |  |
| COS(C)(=O)=O | inactive |  |
| O=c1[nH]c(=O)n([C@H]2C[C@H](O)[C@@H](CO)O2)cc1Br |  | -11.4% (inactive) |
| CCc1cccc(C)c1N |  | 8.99% (inactive) |
| O=C(O)c1cc(O)c(O)c(O)c1 | inactive |  |

Reference: PubChem BioAssay (Tox21)
